According to publication PMC5836133, “The intracellular immune receptor Rx1 regulates the DNA-binding activity of a Golden2-like transcription factor”:
Whole data set: some 16,000 sequences, median “e-score” near -0.044, cut for the highest 2% near 0.38. Only a selection was taken, and the highest values are over-represented in it overall.

Target: T1, GST-NbGlk1(82-244) (Nicotiana benthamiana)
T1 chain: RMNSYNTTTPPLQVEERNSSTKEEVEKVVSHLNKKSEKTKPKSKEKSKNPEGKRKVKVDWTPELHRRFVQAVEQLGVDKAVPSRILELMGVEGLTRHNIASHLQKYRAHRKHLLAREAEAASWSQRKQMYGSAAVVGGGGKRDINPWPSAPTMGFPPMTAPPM
Assay: protein-binding microarray; NbGlk1 is a Golden2-like transcription factor of Nicotiana benthamiana; high values mean tight binding
Settings: protein: recombinant; tags: GST (pTH6838); dsDNA, one strand shown

Row | Sequence | binding signal [E-score]
1 | ATATCTGC | 0.438 ± 0.0129
2 | AATCTCCT | 0.4008 ± 0.00273
3 | ATATGAAA | 0.266 ± 0.036
4 | ATCTAACC | 0.266 ± 0.0179
5 | AATCTATC | 0.366 ± 0.0334
6 | AATCAGTA | 0.268 ± 0.0701
7 | AATCAAGC | 0.22 ± 0.0411
8 | ACAGATTG | 0.359 ± 0.0598
9 | AATCGCGT | 0.352 ± 0.0711
10 | ATATGCTG | 0.258 ± 0.0732
11 | AGATTTAG | 0.276 ± 0.0684
12 | CAAAAATC | 0.399 ± 0.00565
13 | AATCAGAA | 0.333 ± 0.0384
14 | AGTAATCC | 0.369 ± 0.00994
15 | AAATTTTC | 0.273 ± 0.00676
16 | CAAATCTG | 0.43 ± 0.00733
17 | AATTTCGT | 0.284 ± 0.0162
18 | AATTGCGT | 0.233 ± 0.0124
19 | AAAAGATC | 0.301 ± 0.0113
20 | AATCAATA | 0.274 ± 0.0307
21 | ATCCACAT | 0.256 ± 0.0906
22 | ATTGCGCA | 0.301 ± 0.0513
23 | ATCTTAAT | 0.321 ± 0.00718

Row | Sequence | binding signal [E-score]
24 | CAATCCTA | 0.288 ± 0.0058
25 | ATCCCGAG | 0.211 ± 0.027
26 | AGATCTAG | 0.349 ± 0.0106
27 | ATATCCAT | 0.43 ± 0.00596
28 | AAAGGATT | 0.372 ± 0.061
29 | AATCCAAA | 0.4128 ± 0.00044
30 | ATTCGAAT | 0.221 ± 0.203
31 | ATCTCTAA | 0.216 ± 0.0218
32 | AATATCCC | 0.339 ± 0.0252
33 | AGATCGCC | 0.353 ± 0.0264
34 | ATTACTAG | 0.207 ± 0.0664
35 | AGATCCCG | 0.32 ± 0.0375
36 | ATAATCTA | 0.334 ± 0.0306
37 | AAATCTGG | 0.466 ± 0.00695
38 | AGCAATCC | 0.412 ± 0.0143
39 | AAGATTCC | 0.46 ± 0.0101
40 | AAGTAAAA | 0.21 ± 0.144
41 | AATCTACA | 0.401 ± 0.0303
42 | AGGATACG | 0.357 ± 0.0118
43 | ATTCTCTA | 0.306 ± 0.094
44 | AATCCCTG | 0.283 ± 0.0408
45 | AGAAGATA | 0.26 ± 0.0155
46 | AATCGCCT | 0.225 ± 0.129

Row | Sequence | binding signal [E-score]
47 | ATCGGATC | 0.275 ± 0.0422
48 | ACAAATCC | 0.337 ± 0.0192
49 | ATCTGGTG | 0.3327 ± 0.000333
50 | ATATTGTG | 0.235 ± 0.0938
51 | ACTGTGAT | 0.208 ± 0.0601
52 | ATTACGGC | 0.278 ± 0.0482
53 | AATATCCA | 0.396 ± 0.0292
54 | ATTTATTA | 0.249 ± 0.00743
55 | AATAGAGA | 0.257 ± 0.00976
56 | ATCTAGAG | 0.238 ± 0.0882
57 | AGATTTTC | 0.4879 ± 0.00245
58 | AGATCTTA | 0.347 ± 0.0143
59 | ACAAGAGA | 0.277 ± 0.0453
60 | ATATCGCG | 0.415 ± 0.00817
61 | AATCAACG | 0.247 ± 0.00961
62 | AGGATATC | 0.469 ± 0.00696
63 | ATCTCTAG | 0.294 ± 0.0244
64 | AAATTCGA | 0.219 ± 0.058
65 | AATCATTA | 0.201 ± 0.157
66 | AATCATGT | 0.304 ± 0.0651
67 | AATCGTCT | 0.277 ± 0.0759
68 | ATTGCTAC | 0.23 ± 0.0982
69 | AATCAAAG | 0.221 ± 0.0254

Row | Sequence | binding signal [E-score]
70 | ACAATCCT | 0.302 ± 0.0343
71 | AAATATCT | 0.407 ± 0.0254
72 | ATATACGA | 0.236 ± 0.0113
73 | AAATAAAG | 0.202 ± 0.0801
74 | ATATATTA | 0.229 ± 0.0313
75 | ATCCGAGA | 0.308 ± 0.0203
76 | AATCTAAC | 0.413 ± 0.0271
77 | AAGATATA | 0.3097 ± 0.00108
78 | AATCTAGC | 0.404 ± 0.00637
79 | CAATATCA | 0.299 ± 0.00874
80 | AGATCTAT | 0.337 ± 0.0129
81 | ATCCGCCG | 0.216 ± 0.0636
82 | ATGATTAC | 0.302 ± 0.0176
83 | AAAATTAC | 0.203 ± 0.0427
84 | AACGAATC | 0.367 ± 0.0566
85 | AGATTTTA | 0.414 ± 0.0235
86 | AATGAATC | 0.262 ± 0.0542
87 | ATTGCACC | 0.222 ± 0.00533
88 | ACTAATAT | 0.2093 ± 0.00102
89 | ATTTTAGA | 0.221 ± 0.0235
